Experimental data reported in PubChem BioAssay AID504339 (National Center for Advancing Translational Sciences (NCATS), 2011).
Screen size: about 390,000 compounds; about 17,000 (4.4%) were called active. About 8% were inconclusive and are not listed. This is one part of a sample in which actives are shown more often than they occur. Unmarked numbers belong to inactive results. Calls follow the shape of the dose curve; as a rule, active = well fitted inhibition curve with a large enough effect; inconclusive = small, poorly fitted or top-dose-only effect; inactive = no such curve, though single readings can be large or run the other way.

These compounds were tested against Lysine-specific demethylase 4A (Homo sapiens) (UniProt O75164) (assay: qHTS Assay for Inhibitors of JMJD2A-Tudor Domain). Settings: AlphaScreen JMJD2A-Tudor / H3K4me3 peptide binding; series mostly up to 114 µM; activity change, negative = inhibition: at the top concentration.
Lysine-specific demethylase 4A (Homo sapiens), sequence (O75164 whole entry, looked up, the tested form may be a part): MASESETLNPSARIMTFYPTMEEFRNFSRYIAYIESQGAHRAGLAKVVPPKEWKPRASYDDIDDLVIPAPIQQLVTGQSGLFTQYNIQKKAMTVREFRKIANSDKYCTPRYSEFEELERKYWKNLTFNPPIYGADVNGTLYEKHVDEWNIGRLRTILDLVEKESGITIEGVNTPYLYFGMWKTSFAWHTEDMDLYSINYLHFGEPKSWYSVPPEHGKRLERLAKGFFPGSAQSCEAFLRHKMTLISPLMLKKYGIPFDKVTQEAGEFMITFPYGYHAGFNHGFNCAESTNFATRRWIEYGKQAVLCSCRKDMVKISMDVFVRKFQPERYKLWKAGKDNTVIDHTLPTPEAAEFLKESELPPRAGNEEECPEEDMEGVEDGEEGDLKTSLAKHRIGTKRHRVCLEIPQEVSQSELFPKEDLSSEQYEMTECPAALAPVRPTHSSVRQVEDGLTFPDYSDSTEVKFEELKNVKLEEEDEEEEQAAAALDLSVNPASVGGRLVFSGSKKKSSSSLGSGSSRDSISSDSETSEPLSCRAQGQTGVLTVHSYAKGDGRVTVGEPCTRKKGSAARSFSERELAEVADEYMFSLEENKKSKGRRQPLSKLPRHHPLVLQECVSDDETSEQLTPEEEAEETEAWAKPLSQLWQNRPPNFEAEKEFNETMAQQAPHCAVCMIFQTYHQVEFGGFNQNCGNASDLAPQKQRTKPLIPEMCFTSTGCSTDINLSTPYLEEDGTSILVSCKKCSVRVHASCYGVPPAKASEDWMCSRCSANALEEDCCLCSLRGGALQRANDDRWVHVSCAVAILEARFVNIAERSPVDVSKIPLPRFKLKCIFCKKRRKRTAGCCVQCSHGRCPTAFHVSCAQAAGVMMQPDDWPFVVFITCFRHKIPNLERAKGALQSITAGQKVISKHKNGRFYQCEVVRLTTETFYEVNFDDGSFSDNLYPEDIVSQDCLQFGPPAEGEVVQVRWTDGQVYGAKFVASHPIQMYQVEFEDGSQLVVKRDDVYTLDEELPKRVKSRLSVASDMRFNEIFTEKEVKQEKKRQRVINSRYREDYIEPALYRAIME
Text: JMJD2A is a jumonji-domain-containing lysine demethylase that uses Fe(II) together with 2-OG to effect oxidative demethylation of histones. Methylation is one of many […] modification that affect epigenetic transcription. […] It is proposed that the functions of JmjD2A binding to the histones, is to maintain marks after they are installed and to spread the modifications by […], establishing a self-propagating cycle for rapid methylation over a large area of chromatin. […] Thus, small molecule targeting of the JMJD2A-tudor domain interaction with its target methylhistone mark is expected to enable sophisticated experiments probing the fine regulatory pathways leading to selective demethylation of a given methyllysine locus based on the methylation state of adjacent histone marks. A quantitative high throughput AlphaScreen has been developed to identify small molecule inhibitors based on a protocol published by NCGC and SGC [4].
Although AlphaScreen has significant advantages with its utility in a variety of epigenetic target assays, the primary screening data provided in this deposition should be used with caution due to the prevalence of screening artifacts. The top compound concentration tested was high (>100uM) in this assay, which increases number of actives and potential artifacts. An AlphaScreen counterscreen is highly recommended to be run against any putative actives to eliminate non-specific artifacts. Alternatively, one can use other AlphaScreen assays in PubChem to filter out promiscuous hits.
[1] Lee, J. et al. Distinct binding modes specify the recognition of methylated histone H3K4 and H4K20 by JMJD2A-tudor. Nat Struct Mol Biol. 15(1); 109-11. 2008. PMID: 18084306
[2] Yasgar, et al. Compound Management for Quantitative High-Throughput Screening. JALA. 2008 Apr;13(2):79-89. PMID: 18496600
[3] Inglese, et al. Quantitative high-throughput screening: a titration-based approach that efficiently identifies biological activities in large chemical libraries. Proc Natl Acad Sci. 1;103(31):11473-8. 2006. PMID: 16864780
[4] Quinn et al. A homogeneous method for investigation of methyl-dependent protein-protein interactions in epigenetics. Nucleic Acids Res., 38(2):e11. 2010. PMID: […]
[5] Baell,Holloway. New substructure filters for removal of pan assay interference compounds (PAINS) from screening libraries and for their exclusion in bioassays. J Med Chem. 53(7):2719-40. 2010. PMID: 20131845
NIH Molecular Libraries Probe Production Network [MLPCN]
NIH Chemical Genomics Center [NCGC]
Structural Genomics Consortium (SGC)
To each well of a 1,536w plate, 2ul of JMJD2A-Tudor (final 100nM) and 1ul biotinylated histone peptide methylated at Lys4 [b-H3(1-18)K4me3] (final 50nM) were added in 1x PBS buffer, pH 7.4, containing 0.01% Tween-20, using a nanoliter dispenser. Formation of a protein-peptide complex proceeded at room temperature for 30 min. A Kalypsys pin-tool transferred 23nl of library compound solution in DMSO to each well. Following a 30 min incubation of the protein-peptide complex with compounds at room temperature, a mixture of 40 µg/mL each streptavidin-coated donor and nickel chelate acceptor AlphaScreen beads (final 10 µg/mL) was added in a 1ul dispense for a final volume of 4ul, followed by a brief centrifugation (1000 rpm, 1 min). Plates were incubated protected from the light for 20 min at room temperature. Microplates were then read on an EnVision multilabel plate reader using the 1,536 plate HTS AlphaScreen aperture (excitation time 80 ms, measurement time 240 ms).
% is scaled to controls: 0 for no effect and ±100 for the full control effect; potency is read from the fitted curve at half-maximal effect.
Also: nearly all actives have a fitted effect of over 50% in size.

| Compound | activity change, negative = inhibition | Potency |
| --- | --- | --- |
| O=S(=O)(NCC(c1ccccc1)N1CCc2ccccc21)c1ccccc1 (stereo not given) |  | 22.4 µM (active) |
| Cc1ccc(C(=O)N2CCc3cc(CNC(=O)c4ccc(Br)cc4)ccc32)cc1 | -21% |  |
| CC(=O)c1c(C)n(-c2ccc(N(C)C)cc2)c2ccc(OCC(N)=O)cc12 |  | 79.4 µM (active) |
| COc1ccc(OC)c(-n2nnc3c(sc4nc(C)c(Br)c(C)c43)c2=O)c1 | -12.3% |  |
| Cc1ccccc1OCC(=O)Nc1nnc(S(=O)(=O)N2CCCC2)s1 | -10.3% |  |
| COc1ccc(N2CCN(C3=NS(=O)(=O)C(c4cccc(Br)c4)=C3C)CC2)cc1 | -12.9% |  |
| Cc1ccc(CNC(=O)c2c(O)nc3c(C)cccn3c2=O)cc1 | -3.64% |  |
| COc1ccc(-c2cccc(NS(=O)(=O)c3cc(C)c(OC)c(C)c3C)c2)nn1 | -23.6% |  |
| O=C(CC1Sc2ccccc2NC1=O)NNc1ccc(Cl)c(Cl)c1 (stereo not given) | -9.09% |  |
| Cc1ccc(S(=O)(=O)NCCC(c2ccccc2)c2ccccc2)cc1C(=O)O |  | 79.4 µM (active) |
| COc1cc(C(=O)Nc2ccc(OCc3cc(=O)n4ccc(C)cc4n3)cc2)cc(OC)c1OC | -2.6% |  |
| CCOc1ccc2nc(N3CCCC(C(=O)Nc4cc(C)ccc4C)C3)sc2c1 (stereo not given) | -27.6% |  |
| Cc1cc(NC(=O)CCC(=O)N(CC(=O)NCC2CCCO2)c2ccccc2)no1 (stereo not given) | -10.2% |  |
| Cc1cccc(NC(=O)CSc2nc3c([nH]c4ccccc43)c(=O)n2-c2cc(C)cc(C)c2)c1 | -2.26% |  |
| C=CCn1c(=S)[nH]c2scc(-c3ccco3)c2c1=O |  | 28.2 µM (active) |
| CC(C)Cn1c(-c2ccc(S(=O)(=O)N3CCOCC3)cc2)csc1=Nc1cc(Cl)ccc1Cl | -33% |  |
| CSc1n[nH]c(=S)n1N |  | 17.8 µM (active) |
| CCN(CC)S(=O)(=O)c1cccc(-c2n[nH]c(=S)n2/N=C/c2ccc(C(=O)OC)cc2)c1 |  | 10 µM (active) |
| COc1ccc(C2=CC(c3ccccc3Cl)n3nc(-c4ccc(Cl)cc4)nc3N2)cc1 (stereo not given) | -22.8% |  |
| CC(C)(C)c1ccc(NC(=O)COC(=O)CCc2nc3ccccc3c(=O)[nH]2)cc1 | 0.685% |  |
| Cc1ccc(-c2n[nH]c(=S)n2/N=C/c2cc3c(cc2[N+](=O)[O-])OCO3)cc1 |  | 10 µM (active) |
| COc1ccc(OC)c(NC(=O)C2CCN(S(=O)(=O)c3ccc(C)cc3)CC2)c1 | -13.8% |  |

| Compound | activity change, negative = inhibition | Potency |
| --- | --- | --- |
| Cn1c(=O)c2c(nc(Oc3ccc(C#N)cc3)n2Cc2ccc(Cl)cc2Cl)n(C)c1=O | -14.7% |  |
| O=C(COC(=O)c1ccc(O)cc1)Nc1nccs1 | -9.93% |  |
| COc1ccc(-c2cc(C(=O)N(C)CC(=O)Nc3ccccc3Cl)c3ccccc3n2)cc1OC | 5.52% |  |
| C[n+]1ccc(/C=C/c2c[nH]c3ccccc23)cc1 | -0.69% |  |
| CCOC(=O)C1CCCCN1Cc1ccc(OC)c(OC)c1OC (stereo not given) |  | 2.24 µM (active) |
| Cc1ccc(NC(=O)CCC(=O)N/N=C/c2ccco2)c(C)c1 | -15% |  |
| COC(=O)c1ccccc1NC(=O)c1ccc2c(=O)n3c(nc2c1)CCCCC3 | 7.38% |  |
| O=[N+]([O-])c1cccc(S(=O)(=O)NCc2ccccn2)c1 | -11.6% |  |
| Oc1ccccc1/C=N/n1c(-c2cccs2)n[nH]c1=S |  | 22.4 µM (active) |
| COc1cccc(-c2nnc3n(CCc4ccccc4)c(=O)c4ccccc4n23)c1O | -12.3% |  |
| CCOc1ccc(NC(=O)c2cc3c(=O)n(Cc4cccs4)ccc3nc2C)cc1 | -28% |  |
| CCOc1ccc(NC(=O)C(CC(C)C)N2Cc3ccccc3C2=O)cc1 (stereo not given) | 0% |  |
| CCOCCCn1c(SCC(=O)Nc2ccc(CC)cc2)nc2ccccc2c1=O | 9.33% |  |
| CCc1ccccc1NS(=O)(=O)c1ccc2nc(-c3ccccc3)[nH]c2c1 | -10.6% |  |
| O=C(N/N=C/c1ccccn1)C12CC3CC(CC(C3)C1)C2 | 6.29% |  |
| CC(=O)c1ccccc1NC(=O)C1CC(=O)N(c2ccc3c(c2)OCCO3)C1 (stereo not given) | -18.8% |  |
| O=C(CN1CCSCC1)N/N=C/c1ccc(F)cc1 |  | 3.16 µM (active) |
| CSc1nc(-c2ccc(F)cc2)nc2c1Cc1c(CO)cnc(C)c1O2 | -15% |  |
| CCOc1cc(C2C(C(=O)Nc3ccc(OC)cc3)=C(C)Nc3nc(SC)nn32)ccc1O (stereo not given) | -9.9% |  |
| CCOc1ccc(CCNC(=O)CN(c2ccc(C)cc2)S(=O)(=O)N(C)C)cc1OCC | -2.98% |  |
| O=C(CN1C(=O)S/C(=C\c2ccccc2F)C1=O)NCCCn1ccnc1 | -14.5% |  |
| C=CCc1ccc(OCC(O)CN2CCN(Cc3ccccc3)CC2)c(OC)c1 (stereo not given) | -8.7% |  |

| Compound | activity change, negative = inhibition | Potency |
| --- | --- | --- |
| CC(C)n1c(-c2ccncc2)n[nH]c1=S |  | 22.4 µM (active) |
| C=CCn1c(SCC(=O)NC23CC4CC(CC(C4)C2)C3)nc(O)cc1=O | -12.3% |  |
| O=C(Nc1cc(C(F)(F)F)ccc1Cl)c1nc2ccccc2nc1N1CCCCC1 | -28% |  |
| COc1ccc(CCNC(=O)c2cc3cccc4c3n2CC(C)S4)c(OC)c1OC (stereo not given) | -10.7% |  |
| CCn1c(SCC(=O)c2ccc3ccccc3c2)nnc1-c1cccs1 |  | 79.4 µM (active) |
| Cc1ccc(S(=O)(=O)N2CCN(c3ccccc3)CC2)cc1C | -21.2% |  |
| Cn1c(SCC(=O)N2CCCc3ccccc32)ncc(C(=O)Nc2ccc(F)cc2)c1=O | 2.27% |  |
| O=C(Nc1cc(C(F)(F)F)ccc1Cl)c1ccc2c(c1)CCN2S(=O)(=O)c1ccccc1 | 3.14% |  |
| C#CCOCCOCCOCCNc1nc(N2CCOCC2)nc(N2CCN(C(=O)[C@H](Cc3ccc(O)cc3)n3cc(CCO)nn3)CC2)n1 | -29% |  |
| CCn1c(SCC(=O)NNC(=O)c2ccc(OC)cc2)nnc1C(C)C | -10.6% |  |
| O=C(O)/C(=C/c1cccnc1)NC(=O)c1ccccc1 | -6.62% |  |
| COc1ccc(Nc2nc(-c3cccnc3)nc3ccccc23)cn1 |  | 31.6 µM (active) |
| CCOC(=O)c1cc2c(=O)n3ccccc3nc2n(CC2CCCO2)c1=NC(=O)c1ccccc1Br (stereo not given) | 5.12% |  |
| Cc1ccc(N2CCN(C(=O)c3cccs3)CC2)c(C)c1 | -3.42% |  |
| Cn1ccc(=Nc2ccc(NC(=O)c3ccc(N=c4ccn(C)c5ccc([N+](=O)[O-])cc45)cc3)cc2)cc1 |  | 56.2 µM (active) |
| CCOc1cc(/C=C2\C(=N)N3N=C(C)SC3=NC2=O)ccc1OCCOc1ccccc1 | -0.685% |  |
| c1coc(CCNc2ncnc3ccc(-c4ccc5c(c4)OCO5)cc23)c1 |  | 56.2 µM (active) |
| Cc1ccc(NC(=O)C(=O)NCC(c2cccnc2)N2CCOCC2)cc1 (stereo not given) | -0.987% |  |
| CC(=O)Nc1cccc(NC(=O)CSc2cn(CC(=O)N3CCCC3)c3ccccc23)c1 | -5.86% |  |
| O=C1/C(=C/c2coc3ccc(O)cc3c2=O)SC(=S)N1c1ccccc1 | -24% |  |
| Cc1ccc(OCCCC(=O)N2CCOCC2)c(C)c1 | 6.76% |  |
